Source: PubChem BioAssay (The Scripps Research Institute Molecular Screening Center)
TEAD-YAP inh: TEAD-YAP interaction inhibition; HEK-TIYL cells, TEAD-Gal4/YAP UAS-luciferase luminescence; inhibition, % at 9.12 µM; actives 1.4% (n = 640,000); in the data active means inhibition above about 32%;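 further: 0% = median of test compound wells and 100% = reference inhibitor wells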
FBW7 activator: human FBW7 E3 ligase activation, primary screen | AlphaScreen FBW7–phospho-cyclin E peptide binding, activator screen | actives 0.13% (n = 650,000) | normalized activity (activation), % at 26.1 µM; in the data active means normalized activity above about 1.9%;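 further: purified mutant Fbw7 with reduced substrate affinity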
GPR151 ag: activators of human GPR151; activation, % at 11.2 µM; Q8TDV0; actives 1% (n = 650,000); PathHunter beta-arrestin GPR151 cells, luminescence; in the data active means activation above about 4.9%;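 further: 0% = median of compound wells and 100% = cells with positive control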
Target sequence (Q8TDV0 whole entry, looked up): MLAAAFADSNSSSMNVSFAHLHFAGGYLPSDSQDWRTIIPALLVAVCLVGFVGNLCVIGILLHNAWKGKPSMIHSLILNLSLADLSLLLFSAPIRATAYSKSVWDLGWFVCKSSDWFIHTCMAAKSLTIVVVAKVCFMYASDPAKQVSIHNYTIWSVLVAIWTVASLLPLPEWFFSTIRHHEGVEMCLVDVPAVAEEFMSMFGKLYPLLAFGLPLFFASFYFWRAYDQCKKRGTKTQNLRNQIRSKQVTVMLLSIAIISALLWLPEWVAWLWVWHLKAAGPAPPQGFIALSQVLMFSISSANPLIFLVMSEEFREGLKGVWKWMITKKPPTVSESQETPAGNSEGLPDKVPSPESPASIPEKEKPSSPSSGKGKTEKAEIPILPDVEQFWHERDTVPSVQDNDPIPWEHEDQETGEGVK
MITF primary: inhibitors of human MITF | AlphaScreen MITF homodimerization, bead proximity signal | inhibition, % at 2.6 µM | actives 0.91% (n = 650,000) | AID 1259374; in the data active means inhibition above about 50%;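 further: 0% = vehicle wells with protein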
* = called active by the depositor. The list is not random: actives were taken first. Their share in the collection is about 3.5%.

SMILES | TEAD-YAP inh | FBW7 activator | GPR151 ag | MITF primary
O=[N+]([O-])c1ccccc1N/N=C/c1ccc(N2CCOCC2)cc1 | -43 | 0 | 3 | 15
CCCCOc1ccccc1C1CC(=O)NC2=C1C(=O)CCC2 (stereo unspecified) | 57* | 0 | 0 | 2
CCOc1cccc(CN2CCCCCC2)c1O | -1 | 0 | 0 | 10
COc1cccc(C2Oc3c(OC)cccc3C3CC(c4ccc(C)o4)=NN32)c1 (stereo unspecified) | 38* | 0 | -1 | -1
O=C(CN1C(=O)C2C3C=CC(C3)C2C1=O)Nc1c2ccccc2nc2ccccc12 (stereo unspecified) | 72* | 0 | 0 | 4
COCCNC(=O)CCn1nnc2ccccc2c1=O | 3 | 0 | 1 | 2
CC(C)(NS(=O)(=O)c1ccc(Cl)cc1)c1ccncc1 | -6 | 0 | 0 | 4
CN1CCN(c2cc(N3CCN(CCC#N)CC3)c([N+](=O)[O-])cc2F)CC1 | 9 | 0 | 0 | 5
COc1ccc2cc3cc(C(=O)N4CCCCC4C)oc3nc2c1 (stereo unspecified) | 36* | 0 | -3 | -6
COc1ccc(C)cc1S(=O)(=O)N1CCN(c2ccc(-c3ccncc3)nn2)CC1 | 1 | 0 | -2 | 8
COc1cccc(/C=N\NC(=O)c2n[nH]c3c2CCC3)c1 | 36* | 0 | -1 | 9
COc1ccc(N=C2O/C(=C\c3sc(=S)n(CC4CCCO4)c3O)N=C2C#N)cc1 (stereo unspecified) | 9 | 0 | -1 | 52*
C=C(C)CCC(C)N1CCC(Oc2cccc(C(=O)NCCOC)c2)CC1 (stereo unspecified) | 3 | 0 | -1 | 4
N#CS/C=C/C(=O)c1ccccc1 | 52* | 0 | 0 | 2
c1ccc2c(c1)nc1n(CCN3CCCCC3)cnn21 | -6 | 2.1* | -1 | 19
CCOC(=O)c1cnc2c(OC)cccc2c1Nc1ccc(OC)c(OC)c1 | 45* | 0 | 0 | 17
CC1=C(C(=O)OC2CCCCC2)C(c2cccnc2)C2=C(CC(c3ccc(Cl)cc3)CC2=O)N1 (stereo unspecified) | 38* | 0 | 0 | -4
N[C@H](Cc1ccc(Cl)cc1)c1nc2ccc(-c3cn[nH]c3)cc2c(=O)[nH]1 | 94* | -1 | -1 | 11
COCCCN1C(=O)C(=O)/C(=C(\O)c2ccccc2)C1c1ccc(O)c(OC)c1 (stereo unspecified) | 0 | 0 | 1 | -9
Cc1ccc(-n2ncc3c(N4CCOCC4)ncnc32)cc1Cl | 92* | 0 | -3 | -4
Clc1ccc2nc(NCCN3CCOCC3)nc(-c3ccccc3)c2c1 | 38* | 0 | 0 | -4
Cc1sc2ncnc(NC(C)c3ccc(-n4ccnc4)cc3)c2c1C (stereo unspecified) | 47* | 0 | 1 | 5
CC1C(=O)Nc2ccc(S(=O)(=O)Nc3ccc(Cl)c(C(F)(F)F)c3)cc2NC1=O (stereo unspecified) | 4 | 0 | 1 | 23
COc1ccc(F)cc1S(=O)(=O)Nc1cc2c3c(c1)C(C)C(=O)N3CCC2 (stereo unspecified) | -8 | 0 | 0 | -15
Cc1ccc(-c2nc(-c3cccnc3)no2)c(Cl)c1 | 22 | 0 | -2 | 1
SMILES | TEAD-YAP inh | FBW7 activator | GPR151 ag | MITF primary
Nc1ccccc1-c1nc2ccccc2c(=O)o1 | -24 | 2.4* | -3 | 22
CC1=NN(C(N)=S)C(=O)C1N=Nc1ccccc1C (stereo unspecified) | -15 | -1 | -5 | 9
COc1cc(C=C2C(=O)NC(=O)NC2=O)ccc1OCc1cccc(C(=O)O)c1 | 81* | 0 | -7 | 5
CCN(CC)c1ccc(N2CCN(S(=O)(=O)c3cc(C)ccc3OC)CC2)nn1 | 54* | 0 | 1 | 9
Cc1ccc(OCC(=O)Nc2ccccc2)c(Br)c1 | 70* | 0 | 0 | 4
COc1cc(OC)cc(C(=O)N(Cc2nc(-c3ccc(Cl)cc3)no2)C(C)C)c1 | -7 | 0 | 0 | -10
Cc1cc(/C=C2\C(=O)NC(=O)N(c3cccc(F)c3)C2=O)c(C)n1C | 1 | 0 | 1 | 55*
Cc1ncc(CO)c(/C=N/NC(=O)c2ccc(C(C)(C)C)cc2)c1O | 83* | 0 | 0 | 15
CCN(CC(=O)NC(C)(C)C)CC(O)COc1ccc(-c2ccccc2)cc1 (stereo unspecified) | -2 | 0 | -1 | -5
CCOC(=O)N1CCN(C(=O)C2CCN(Cc3cccc(OC)c3O)CC2)CC1 | -6 | 0 | -1 | 55*
CC(=O)Nc1ccc(Nc2nc(Nc3ccccn3)nc3c2ncn3-c2ccsc2)cc1 | 45* | 0 | -1 | -3
CN(C)c1ccc(/C=C2/SC(=Nc3ccccc3Cl)NC2=O)cc1 | 45* | 0 | -1 | 6
Cc1ccc(-n2nnnc2Sc2ccc([N+](=O)[O-])cc2C#N)cc1 | 45* | 0 | -1 | 5
Cc1cc2c(c(=O)n1CCN(C)C)C(c1ccccc1F)C(C#N)=C(N)O2 (stereo unspecified) | 17 | 0 | 0 | 17
Cc1cccc(-n2ncc3c(NC4CCCCC4)ncnc32)c1 | 53* | 0 | 2 | -6
COc1ccccc1/C=N/Nc1nc(-c2ccccc2)cc(=O)[nH]1 | 50* | 0 | -1 | 1
COc1cccc(CN2CCC(C(=O)N3CCc4ccccc4C3)CC2)c1O | 1 | 1 | 1 | 51*
Clc1ccc(COc2ccccc2CNn2cnnc2)cc1 | 5 | 0 | 0 | 7
CC(C)NCC(O)COc1ccccc1Cl (stereo unspecified) | 0 | 0 | -1 | 14
CCC(Oc1ccccc1)C(=O)N1CCCCCC1 (stereo unspecified) | 2 | 0 | 3 | -7
CCN(CCO)C(=O)CCN1C(=O)/C(=C\c2ccco2)SC1=S | -5 | 0 | 0 | 2
CCCc1noc(CN(C)CC2COCCO2)n1 (stereo unspecified) | -2 | 0 | -2 | -5
Nc1ccc(-c2nc3ccc(N)cc3[nH]2)cc1 | -17 | 0 | -5 | -13
O=C(Nc1ccc(-c2nc3ccccc3c(=O)o2)cc1)C1CC1 | 48* | 0 | -6 | -5
CC(=O)Nc1ncc(Cc2ccc(Cl)cc2)s1 | 11 | 0 | 2 | 2
SMILES | TEAD-YAP inh | FBW7 activator | GPR151 ag | MITF primary
O=C(Nc1ccccc1)Nc1ccccc1Cl | -75 | 0 | -6 | -27
CN(C)c1ccc2nc3ccc(=[N+](C)C)cc-3sc2c1 | 32 | 19* | -1 | -204
O=C(NCc1ccco1)c1ccc(Br)cc1 | 2 | 0 | 2 | 14
Cn1cc(-c2ccc3cnc(Nc4ccc(C(=O)N5CCOCC5)cc4)nc3c2)cn1 | 71* | 0 | -2 | 28
Cc1ccc2nc(-c3ccc(O)cc3)[nH]c2c1 | 44* | 0 | -11 | 9
c1ccc(-c2cnn(-c3ccnc(Nc4ccc(N5CCOCC5)cc4)c3)c2)cc1 | 45* | 0 | 0 | 10
Clc1cc2c(c3ncccc13)OCN(Cc1ccco1)C2 | 27 | 0 | -1 | 33
CCOc1ccccc1N(CC(=O)N1CCCCC1)S(=O)(=O)c1ccc(C)cc1 | -12 | 0 | 0 | 5
CC1CCCC(C)N1C(=O)Cn1nnc(-c2ccncc2)n1 (stereo unspecified) | 4 | 0 | 1 | 7
